Assay results published in the supplement of paper PMC11732987, “Enantioselective OTUD7B fragment discovery through chemoproteomics screening and high-throughput optimisation” (Communications Chemistry, 2025).
A number with no mark means an inactive call.

Experiments:
Test in all cases: log2 ratio of Biotin-Ahx-Ub-VS probe labelling (fragment/DMSO); higher = less target engagement (more negative = stronger competition), active = hit call of the paper (q ≤ 0.05, log2 ratio ≤ -1)
Conditions in all cases: compound concentration: 200 uM; treatment time: 3 h
OTUD6B = biological target: T1, OTUD6B (UniProt Q8N6M0)
T1 sequence (whole entry): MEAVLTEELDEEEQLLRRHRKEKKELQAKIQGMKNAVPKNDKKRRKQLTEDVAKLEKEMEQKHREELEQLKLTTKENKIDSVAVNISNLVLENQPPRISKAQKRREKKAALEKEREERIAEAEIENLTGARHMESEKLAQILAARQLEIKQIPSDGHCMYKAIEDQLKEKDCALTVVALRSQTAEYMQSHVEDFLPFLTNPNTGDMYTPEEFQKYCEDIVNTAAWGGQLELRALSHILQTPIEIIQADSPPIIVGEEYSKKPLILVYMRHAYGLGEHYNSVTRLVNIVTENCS
Outline: (§1)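 Each value is an average log2 ratio of fragment to vehicle, tested by unpaired t-test. The underlying Spectronaut label-free quantities were global-median-normalised, and only proteins with ≥2 unique peptides were included. Triplicate HEK293T lysate samples (495 µg) were exposed to fragment at 200 µM or vehicle for 3 h, then to Biotin-Ahx-Ub-VS at 0.5 µM final for 1 h, before NeutrAvidin enrichment of labelled DUBs, LysC and trypsin digestion, and diaPASEF LC-MS/MS.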

OTUD7B = biological target: T2, OTUD7B (UniProt Q6GQQ9)
T2 sequence (whole entry): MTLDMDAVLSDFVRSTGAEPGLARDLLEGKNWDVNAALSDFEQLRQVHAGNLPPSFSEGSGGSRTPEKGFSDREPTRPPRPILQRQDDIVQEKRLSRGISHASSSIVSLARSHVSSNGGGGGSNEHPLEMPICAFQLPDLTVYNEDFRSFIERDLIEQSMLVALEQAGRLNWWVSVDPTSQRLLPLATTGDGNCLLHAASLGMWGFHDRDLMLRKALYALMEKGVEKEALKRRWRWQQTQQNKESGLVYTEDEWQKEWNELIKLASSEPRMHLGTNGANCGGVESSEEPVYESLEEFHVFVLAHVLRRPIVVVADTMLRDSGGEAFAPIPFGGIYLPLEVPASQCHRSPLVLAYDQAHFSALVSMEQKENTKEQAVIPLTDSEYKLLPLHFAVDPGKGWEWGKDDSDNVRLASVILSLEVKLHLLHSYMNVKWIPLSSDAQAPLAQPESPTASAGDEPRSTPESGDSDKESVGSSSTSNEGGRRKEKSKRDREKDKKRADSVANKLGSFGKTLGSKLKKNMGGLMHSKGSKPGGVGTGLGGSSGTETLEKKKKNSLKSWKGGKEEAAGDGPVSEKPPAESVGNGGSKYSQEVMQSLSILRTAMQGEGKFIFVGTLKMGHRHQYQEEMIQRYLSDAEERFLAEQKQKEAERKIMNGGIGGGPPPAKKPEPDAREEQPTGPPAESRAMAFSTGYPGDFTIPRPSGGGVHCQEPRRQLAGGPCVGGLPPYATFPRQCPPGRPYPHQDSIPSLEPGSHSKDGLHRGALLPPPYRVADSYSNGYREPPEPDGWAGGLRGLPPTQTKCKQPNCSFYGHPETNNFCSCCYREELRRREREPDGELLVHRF
Outline: as §1

PRPF8 = PRPF8 (UniProt Q6P2Q9)
Outline: as §1

PSMD7 = biological target: T3, PSMD7 (UniProt P51665)
T3 sequence (whole entry): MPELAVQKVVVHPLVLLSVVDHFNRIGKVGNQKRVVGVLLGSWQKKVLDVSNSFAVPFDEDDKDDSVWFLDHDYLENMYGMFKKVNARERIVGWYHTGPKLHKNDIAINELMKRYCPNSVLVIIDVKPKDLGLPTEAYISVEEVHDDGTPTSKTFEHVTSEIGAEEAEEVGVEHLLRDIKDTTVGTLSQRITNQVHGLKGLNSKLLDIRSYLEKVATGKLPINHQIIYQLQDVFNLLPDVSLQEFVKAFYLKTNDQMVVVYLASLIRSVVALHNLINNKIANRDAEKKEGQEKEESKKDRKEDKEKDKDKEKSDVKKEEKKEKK
Outline: as §1

UCHL1 = UCHL1 (UniProt P09936)
Outline: as §1

UCHL3 = biological target: T4, UCHL3 (UniProt P15374)
T4 sequence (whole entry): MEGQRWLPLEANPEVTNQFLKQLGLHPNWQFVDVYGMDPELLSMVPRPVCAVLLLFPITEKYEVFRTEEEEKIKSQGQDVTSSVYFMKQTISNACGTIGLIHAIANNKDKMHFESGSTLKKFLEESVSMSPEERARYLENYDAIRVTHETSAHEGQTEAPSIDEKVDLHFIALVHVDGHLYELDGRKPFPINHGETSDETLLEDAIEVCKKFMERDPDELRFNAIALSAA
Outline: as §1

UCHL5 = biological target: T5, UCHL5 (UniProt Q9Y5K5)
T5 sequence (whole entry): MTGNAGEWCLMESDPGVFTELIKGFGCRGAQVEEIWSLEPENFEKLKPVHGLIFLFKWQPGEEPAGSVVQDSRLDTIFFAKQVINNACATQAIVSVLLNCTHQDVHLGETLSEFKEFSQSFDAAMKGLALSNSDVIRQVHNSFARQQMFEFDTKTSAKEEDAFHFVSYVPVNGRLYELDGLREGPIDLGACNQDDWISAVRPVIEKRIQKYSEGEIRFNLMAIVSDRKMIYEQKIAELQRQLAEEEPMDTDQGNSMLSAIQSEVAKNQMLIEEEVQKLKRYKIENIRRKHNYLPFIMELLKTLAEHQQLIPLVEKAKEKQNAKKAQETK
Outline: as §1

USP10 = USP10 (UniProt Q14694)
Outline: as §1

USP15 = biological target: T6, USP15 (UniProt Q9Y4E8)
T6 sequence (whole entry): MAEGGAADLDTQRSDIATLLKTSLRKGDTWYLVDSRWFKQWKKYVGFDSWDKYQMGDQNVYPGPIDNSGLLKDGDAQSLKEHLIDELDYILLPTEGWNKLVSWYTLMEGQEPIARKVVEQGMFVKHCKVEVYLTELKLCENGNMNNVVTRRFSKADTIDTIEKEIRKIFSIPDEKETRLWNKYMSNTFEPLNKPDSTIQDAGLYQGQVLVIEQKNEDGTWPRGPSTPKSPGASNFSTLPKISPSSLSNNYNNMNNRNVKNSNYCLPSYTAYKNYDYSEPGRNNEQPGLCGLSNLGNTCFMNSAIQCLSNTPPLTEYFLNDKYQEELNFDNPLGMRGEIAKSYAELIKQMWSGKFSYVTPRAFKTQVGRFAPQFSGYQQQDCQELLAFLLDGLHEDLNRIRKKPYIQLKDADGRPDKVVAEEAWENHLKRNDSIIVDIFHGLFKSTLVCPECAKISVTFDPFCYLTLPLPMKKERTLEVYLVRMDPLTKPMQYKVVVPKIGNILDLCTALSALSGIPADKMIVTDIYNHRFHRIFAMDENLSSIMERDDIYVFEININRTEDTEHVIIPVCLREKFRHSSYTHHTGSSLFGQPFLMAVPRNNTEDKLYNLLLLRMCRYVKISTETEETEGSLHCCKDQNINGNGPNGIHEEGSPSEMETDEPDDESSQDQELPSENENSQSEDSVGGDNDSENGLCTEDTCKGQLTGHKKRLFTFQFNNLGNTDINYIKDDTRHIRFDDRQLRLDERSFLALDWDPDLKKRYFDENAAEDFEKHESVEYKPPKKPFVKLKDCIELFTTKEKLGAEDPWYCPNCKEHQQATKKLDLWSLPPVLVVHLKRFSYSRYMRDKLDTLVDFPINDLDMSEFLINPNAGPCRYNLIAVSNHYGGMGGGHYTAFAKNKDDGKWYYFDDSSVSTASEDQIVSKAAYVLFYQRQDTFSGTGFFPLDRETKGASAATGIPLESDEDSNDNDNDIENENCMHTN
Outline: as §1

USP16 = USP16 (UniProt Q9Y5T5)
Outline: as §1

Sequence of USP16 (Q9Y5T5 whole entry, looked up): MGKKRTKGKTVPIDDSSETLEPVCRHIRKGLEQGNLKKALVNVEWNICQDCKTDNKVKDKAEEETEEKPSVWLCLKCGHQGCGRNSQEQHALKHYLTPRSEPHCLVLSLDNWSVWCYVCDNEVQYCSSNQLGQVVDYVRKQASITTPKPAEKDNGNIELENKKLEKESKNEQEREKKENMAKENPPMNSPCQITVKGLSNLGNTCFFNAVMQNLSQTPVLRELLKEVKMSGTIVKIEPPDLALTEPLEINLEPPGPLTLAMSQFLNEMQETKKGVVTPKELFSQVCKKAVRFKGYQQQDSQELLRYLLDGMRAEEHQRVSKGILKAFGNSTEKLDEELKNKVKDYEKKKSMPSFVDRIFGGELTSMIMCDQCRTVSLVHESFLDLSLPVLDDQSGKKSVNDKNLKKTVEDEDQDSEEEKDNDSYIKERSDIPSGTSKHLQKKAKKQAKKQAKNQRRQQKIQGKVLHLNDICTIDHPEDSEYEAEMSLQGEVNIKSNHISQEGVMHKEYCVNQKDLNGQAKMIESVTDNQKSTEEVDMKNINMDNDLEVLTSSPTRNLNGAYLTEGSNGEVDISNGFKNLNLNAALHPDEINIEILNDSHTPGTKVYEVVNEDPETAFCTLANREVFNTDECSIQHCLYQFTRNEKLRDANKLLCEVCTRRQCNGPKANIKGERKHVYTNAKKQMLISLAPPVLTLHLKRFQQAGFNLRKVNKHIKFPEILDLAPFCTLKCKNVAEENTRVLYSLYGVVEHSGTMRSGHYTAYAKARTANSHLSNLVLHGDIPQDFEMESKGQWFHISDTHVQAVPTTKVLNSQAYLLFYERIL
Sequence of UCHL1 (P09936 whole entry, looked up): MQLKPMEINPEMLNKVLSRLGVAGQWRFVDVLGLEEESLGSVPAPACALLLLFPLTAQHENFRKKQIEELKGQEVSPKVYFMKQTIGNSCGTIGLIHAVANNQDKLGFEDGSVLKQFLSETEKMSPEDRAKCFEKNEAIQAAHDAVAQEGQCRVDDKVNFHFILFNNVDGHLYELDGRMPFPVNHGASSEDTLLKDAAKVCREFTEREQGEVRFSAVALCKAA
Sequence of USP10 (Q14694 whole entry): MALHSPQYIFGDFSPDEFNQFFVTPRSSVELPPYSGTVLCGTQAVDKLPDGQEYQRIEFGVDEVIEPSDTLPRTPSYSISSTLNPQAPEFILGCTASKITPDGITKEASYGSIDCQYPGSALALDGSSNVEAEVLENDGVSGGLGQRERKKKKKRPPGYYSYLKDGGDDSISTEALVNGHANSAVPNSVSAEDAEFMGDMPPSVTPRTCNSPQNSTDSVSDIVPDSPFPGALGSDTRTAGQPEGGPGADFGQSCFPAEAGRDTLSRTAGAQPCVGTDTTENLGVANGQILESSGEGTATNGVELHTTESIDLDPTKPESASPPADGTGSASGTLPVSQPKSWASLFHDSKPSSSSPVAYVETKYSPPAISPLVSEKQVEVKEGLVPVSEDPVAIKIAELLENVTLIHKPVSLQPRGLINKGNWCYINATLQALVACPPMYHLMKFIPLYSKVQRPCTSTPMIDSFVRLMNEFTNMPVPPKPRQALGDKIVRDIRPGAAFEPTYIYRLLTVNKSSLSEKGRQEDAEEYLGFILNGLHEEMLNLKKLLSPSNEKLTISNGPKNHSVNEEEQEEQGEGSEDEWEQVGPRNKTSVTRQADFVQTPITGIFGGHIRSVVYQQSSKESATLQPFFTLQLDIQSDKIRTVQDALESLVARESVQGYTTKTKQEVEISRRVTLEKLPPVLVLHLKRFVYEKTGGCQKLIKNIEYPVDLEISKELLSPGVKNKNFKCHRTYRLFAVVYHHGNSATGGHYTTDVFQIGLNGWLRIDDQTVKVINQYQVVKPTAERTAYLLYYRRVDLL

## O=C(CCl)N1CCOC(CCc2ccccc2)C1 (stereo not given)
OTUD6B
  log2 ratio of Biotin-Ahx-Ub-VS probe labelling: -0.215
OTUD7B
  log2 ratio of Biotin-Ahx-Ub-VS probe labelling: -0.71
PRPF8
  log2 ratio of Biotin-Ahx-Ub-VS probe labelling: -0.0352
PSMD7
  log2 ratio of Biotin-Ahx-Ub-VS probe labelling: -0.432
UCHL1
  log2 ratio of Biotin-Ahx-Ub-VS probe labelling: -1.46 (active)
UCHL3
  log2 ratio of Biotin-Ahx-Ub-VS probe labelling: -0.025
UCHL5
  log2 ratio of Biotin-Ahx-Ub-VS probe labelling: -0.22
USP10
  log2 ratio of Biotin-Ahx-Ub-VS probe labelling: -0.258
USP15
  log2 ratio of Biotin-Ahx-Ub-VS probe labelling: -0.374
USP16
  log2 ratio of Biotin-Ahx-Ub-VS probe labelling: -0.411
